What follows are compounds tested against Torsin-1A (Homo sapiens) (UniProt O14656) (assay: small-molecule binders of mutant TOR1A in lysate, primary screen, cell lysate, small-molecule microarray, COS7 lysate, 635/667 nm fluorescence (AID 1150;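 note: score pools 667 nm emission and signal to noise measuring lysate protein binding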)). Conditions: COS7 hTOR1A mutant lysate, 635 nm fluorescence, higher = more signal.
Torsin-1A (Homo sapiens), sequence (O14656 whole entry, looked up): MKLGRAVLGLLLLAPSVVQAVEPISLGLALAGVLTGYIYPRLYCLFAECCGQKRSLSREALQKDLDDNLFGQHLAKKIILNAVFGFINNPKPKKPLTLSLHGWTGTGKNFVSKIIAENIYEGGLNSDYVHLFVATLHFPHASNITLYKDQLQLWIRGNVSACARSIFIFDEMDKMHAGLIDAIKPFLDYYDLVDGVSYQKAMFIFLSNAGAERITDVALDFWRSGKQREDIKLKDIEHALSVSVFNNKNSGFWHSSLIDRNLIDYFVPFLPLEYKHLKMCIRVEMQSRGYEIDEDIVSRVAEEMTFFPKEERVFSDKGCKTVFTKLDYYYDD
With `CCC#CCN(Cc1ccccc1Br)[C@H](/C=C/C1CC1)[C@@H](O)Cc1ccccc1` the composite z-score was 0.0257. In the case of `CCCCN1CC=CC23O[C@@H]4/C=C\CCCOC(=O)C4[C@H]2C(=O)N(CCO)[C@@H]3C1=O` (stereo partly specified), the composite z-score is reported as -1.59. `C=CCNC(=O)[C@@H]1[C@H]2C(=O)O[C@H](c3ccccc3)[C@H](c3ccccc3)N2[C@H](c2ccccc2OCCO)[C@@]12C(=O)N(C(=O)OCCOC)c1ccc(C#CC3(O)CCCCCC3)cc12` was tested, and the composite z-score was 0.631. For `O=C(C1N=C(c2ccc(OCCCO)cc2)N(c2ccccc2)O1)N1CCCCC1` (stereo unspecified), the composite z-score was 0.854. Compound `CN(C)CCCCCCNC(=O)[C@@H]1C[C@@H]2C(=O)N3CCC[C@H]3C(=O)N2[C@@H]1c1cccc(OCCO)c1` has a composite z-score of 1.43. For `COC(=O)[C@@]1(Cc2ccccc2)[C@H]2c3cc(C(=O)N(C)C)n(Cc4ccc(C)o4)c3C[C@H]2CN1C(=O)c1ccccc1`, the composite z-score was 0.751. `O[C@@H](Cc1ccccc1)[C@@H](/C=C/C1CC1)N(CC#Cc1ccccc1)Cc1ccccc1Br` was tested, and the composite z-score was -0.744. Work on `COCC(=C=CC[C@H](O)c1ccc(OCCO)cc1)CCO` yielded a composite z-score of 0.911. `NCCCCCNC(=O)[C@H]1C[C@H]2C(=O)N3CCC[C@H]3C(=O)N2[C@H]1c1cccc(OCCO)c1` was tested, and the composite z-score was 0.264. In the case of `CCCC[C@@H]1C[C@H]1[C@@H](NC(=O)c1cccs1)c1ccccc1C(F)(F)F`, the composite z-score is reported as 0.555. In the case of `CCOC(=O)C[C@H]1[C@H](OC(=O)Cc2ccc3c(c2)OCO3)[C@@H](NC(=O)C2CCCCC2)c2cc(OCCCO)ccc2N1C(=O)c1ccccc1`, the composite z-score is reported as 0.0914. With `COc1cc(C(O)C2C=CC3C(=O)N(C)C(=O)C3N2Nc2ccccc2)cc(OC)c1OC` (stereo unspecified) the composite z-score was 1.17. `COc1ccc([Si](C)(C)[C@@H]2[C@@H](CC(=O)N3Cc4ccccc4C[C@H]3CO)O[C@]3(C(=O)N(Cc4ccc(N5C(=O)c6cccc7cccc5c67)cc4)c4ccccc43)[C@H]2C)cc1` showed a composite z-score of 0.592. `C=CCC(OC(C)=O)[C@@H]1[C@@H](N(Cc2ccc(-c3cccc(C(F)(F)F)c3)o2)C(=O)c2ccc(-c3ccccc3)cc2)c2cc(OCCCO)ccc2N1C(=O)Cc1ccc2ccccc2c1` (stereo partly specified) showed a composite z-score of -1.1. Work on `C=CCNC(=O)[C@H]1[C@@H]2C(=O)O[C@@H](c3ccccc3)[C@@H](c3ccccc3)N2[C@@H](c2ccccc2OCCO)[C@]12C(=O)N(C(=O)OCCOC)c1ccc(C#CC3(O)CCCCCC3)cc12` yielded a composite z-score of 0.647. Compound `COc1ccc([Si](C)(C)[C@@H]2[C@@H](CCO)O[C@]3(C(=O)N(Cc4cccc(NC(=O)[C@H](C)O)c4)c4ccccc43)[C@H]2C)cc1` has a composite z-score of 0.97. Compound `CCCCC[C@H]1OC[C@@]23C=C(Br)[C@@H](CC12)[C@@]1(CO1)C3=O` (stereo partly specified) has a composite z-score of -0.424. For `C=CCN1Cc2ccccc2[C@@H]2OC(c3ccc(OCCCO)cc3)=N[C@]2(CC=C)C1=O`, the composite z-score was 0.966. Work on `Cc1ccc(NN2C(C(O)c3c(F)cccc3Cl)C=CC3C(=O)N(C4CCCCC4)C(=O)C32)cc1` (stereo unspecified) yielded a composite z-score of 0.448. `CCCCC(CC)C(O)C1C=CC2C(=O)N(c3ccccc3)C(=O)C2N1Nc1ccc(C#N)cc1` (stereo unspecified) was tested, and the composite z-score was 0.68. `NC(=O)[C@H]1[C@@H]2C(=O)O[C@@H](c3ccccc3)[C@@H](c3ccccc3)N2[C@@H](c2ccc(OCCO)cc2)[C@]12C(=O)Nc1ccc(C#CCCO)cc12` gave a composite z-score of 0.331. In the case of `CCC1=C2CN(Cc3ccccc3)[C@@H](C(=O)Cc3ccccc3)C2C=CCC1` (stereo partly specified), the composite z-score is reported as -0.124. In the case of `[N-]=[N+]=Nc1ccccc1C[C@]1(C(=O)NCC(O)CO)COC(c2ccc(OCCCO)cc2)=N1` (stereo partly specified), the composite z-score is reported as 1.72. With `CCCC=C(CCC)[C@@H](NP(=O)(c1ccccc1)c1ccccc1)c1ccc(-c2ccccc2)cc1` the composite z-score was 1.68. `CCOC(=O)C[C@H]1[C@H](OC(=O)c2ccc(C(=O)c3ccccc3)cc2)[C@@H](NC(=O)c2ccc(-c3ccccc3)cc2)c2cc(OCCCO)ccc2N1C(=O)Cc1ccc(OC)cc1` was tested, and the composite z-score was 0.022. In the case of `CO[C@H]1O[C@H](CO)[C@@H](OC(=O)CCc2ccccc2)[C@@H]2OC(=O)[C@@H](Cc3ccccc3)C/C=C/C[C@H](Cc3ccccc3)C(=O)O[C@@H]12`, the composite z-score is reported as 0.169. `CCOC(=O)C1=C[C@@H](c2ccccc2)N(S(=O)(=O)c2ccc(C)cc2)[C@H]1c1ccc(OC)cc1` gave a composite z-score of 0.513. `[N-]=[N+]=Nc1ccccc1C[C@]1(C(=O)NCCN2CCOCC2)COC(c2ccc(OCCCO)cc2)=N1` gave a composite z-score of 1.75. `COc1ccc([Si](C)(C)[C@H]2[C@H](CC(=O)N3Cc4ccccc4C[C@H]3CO)O[C@@]3(C(=O)N(Cc4ccc(N5CCOC5=O)cc4)c4ccccc43)[C@@H]2C)cc1` gave a composite z-score of 0.438. In the case of `CS(=O)(=O)CCOC(=O)C1=CC(c2ccc(CO)cc2)=CC(C2CC2)N(Cc2sc3ccccc3c2Cl)C=C1C(=O)OCCS(C)(=O)=O` (stereo unspecified), the composite z-score is reported as 1.31. With `CCCCNC(=O)c1ccc(C#CC(C)(C)C)c(OC(C)=O)c1` the composite z-score was 0.686. With `O=C1C2C=CC(C(O)c3ccco3)N(Nc3ccccc3F)C2C(=O)N1c1ccccc1` (stereo unspecified) the composite z-score was -0.0102. With `COc1cc(NN2C(C(O)c3ccco3)C=CC3C(=O)N(C)C(=O)C32)cc(OC)c1OC` (stereo unspecified) the composite z-score was 1.04. Work on `COC(=O)[C@@]1(Cc2ccc(F)cc2)[C@H]2c3cc(C(=O)N(C)C)n(CCc4ccc(OC)c(Br)c4)c3C[C@H]2CN1C(=O)c1ccccc1` yielded a composite z-score of 0.741. With `CC(C)[Si](C#CCCCC#N)(O[C@H](c1ccccc1)c1cn(Cc2ccccc2)nn1)C(C)C` the composite z-score was 0.194. In the case of `COCCOC(=O)N1C(=O)[C@@]2(c3cc(C#CC4(O)CCCCCC4)ccc31)[C@H](C(=O)Nc1nc3ccccc3s1)[C@H]1C(=O)O[C@H](c3ccccc3)[C@H](c3ccccc3)N1[C@@H]2c1ccc(O)cc1`, the composite z-score is reported as 0.753.
